Source: PubChem BioAssay AID624296 (National Center for Advancing Translational Sciences (NCATS), 2012)
Out of some 350,000 compounds screened, about 9,900 (2.8%) were called active. Not shown: some 15% with an inconclusive outcome. The sample holds actives, similar compounds and a random draw of the others, so the mix is not that of the screen. Unmarked numbers belong to inactive results. Calls come from the whole dose curve; as a rule, active = well fitted activation curve with a large enough effect; inconclusive = small, poorly fitted or top-dose-only effect; inactive = no such curve, though single readings can be large or run the other way.

experiment: A quantitative high throughput screen for small molecules that induce DNA re-replication in MCF 10a normal breast cells.; note: nearly all actives have a fitted effect of over 50% in size; for activity, positive = re-replication: % of control where 0% means no effect; conditions: MCF 10A DNA re-replication, Hoechst nuclear intensity, 48 h; series mostly up to 46.1 µM; activity, positive = re-replication: at the top concentration
Potency is the fitted concentration of half-maximal effect.

| SMILES | activity, positive = re-replication | Potency |
| --- | --- | --- |
| O=C1CCCCC1C(=O)c1ccccc1 (centres undefined) | 1.46% |  |
| O=C(NCCc1ccco1)c1ccc(OCc2cn3ccccc3n2)cc1 | 3.69% |  |
| Cc1ccc(C(=O)N/C(=C\c2cn(C)c3ccccc23)C(=O)N2CCN(C)CC2)cc1 | 0.634% |  |
| Cc1ccccc1N1CCN(C(=O)c2cccnc2)CC1 | 1.77% |  |
| COc1ccc2c(c1)c(=Cc1ccc(N(C)C)cc1)c1cc(-c3ccccc3)[n+](C)n12 | -16.6% |  |
| COc1ccc(OC)c(Cc2cnc3nc(N)nc(N)c3c2C)c1 | 15.9% |  |
| COc1cccc(N2CCN(CC(=O)Nc3ccnn3C3CCCC3)CC2)c1 | 8.58% |  |
| COc1ccc(C(=O)NCc2ccccc2C)cc1S(=O)(=O)NC1CCCC1 | -4.4% |  |
| COc1ccc(/C=N/S(=O)(=O)c2ccccc2)cc1OC | 2.04% |  |
| O=C(NCCc1ccccc1)C1CCN(S(=O)(=O)c2ccc(Br)s2)CC1 | -0.365% |  |
| COc1ccc(-c2ccc3c(c2)C2CC3CCN2CCC#N)cc1 (centres undefined) | 1.97% |  |
| CCOc1cc(-c2cc(-c3ccc(NC(C)=O)cc3)nc(N)c2C#N)ccc1O |  | 18.4 µM (active) |
| CC1C(C)N(C(=O)CCl)c2ccccc2N1C(=O)CCl (centres undefined) |  | 7.31 µM (active) |
| Cc1ccc(C(CC(=O)O)NC(=O)c2ccc(S(=O)(=O)N3CCCC3)cc2)cc1 (centres undefined) | -3.45% |  |
| C[C@]12CCC(=O)C=C1C=CC1C2CC[C@@]2(C)C1CC[C@@]21CCC(=O)O1 (some centres undefined) | -1.52% |  |
| CCCn1c(=O)c(-c2ccccc2)c(O)c2ccccc21 | 7.08% |  |
| COc1ccc(S(=O)(=O)N(C)C[C@@H]2Oc3ccc(NC(=O)Nc4c(C)noc4C)cc3C(=O)N([C@H](C)CO)C[C@@H]2C)cc1 | 1.93% |  |
| CN(CC(=O)NCC(c1ccccc1)N1CCCC1)S(=O)(=O)c1ccc(Cl)cc1 (centres undefined) | 13.6% |  |
| O=C(Nc1ccc(S(=O)(=O)N2CCOCC2)cc1)C1CCN(S(=O)(=O)c2ccc(Cl)cc2)CC1 | -0.304% |  |
| CC/C(=C\c1ccc(Cl)cc1)c1ccncc1 | 8.16% |  |
| CN(C)CCCn1c(N)c(C#N)c2nc(C#N)c(C#N)nc21 |  | 7.31 µM (active) |
| COc1ccccc1CCNC(=O)C(=O)NCCC1CCCCN1S(=O)(=O)c1cccs1 (centres undefined) | -15.6% |  |
| CCN(C[C@H]1N[C@@](Cc2ccccc2)(C(=O)OC)[C@H]2C(=O)N(Cc3ccccc3)C(=O)[C@@H]12)C(=O)c1ccc(C)cc1 | 13.4% |  |
| Cc1c(NC(=O)CN(C)CC(=O)Nc2ccc(F)c(F)c2F)c(=O)n(-c2ccccc2)n1C | -0.806% |  |
| Cc1cc(C(F)(F)F)nn1-c1nc(-c2ccco2)cc(C(F)(F)F)n1 | -6% |  |

| SMILES | activity, positive = re-replication | Potency |
| --- | --- | --- |
| CCOC(=O)c1[nH]c2c(c1-c1ccccc1)C(=O)CC(c1ccc(Cl)cc1)C2 (centres undefined) | 15.6% |  |
| COC(=O)c1cnc(Nc2cc(C)ccc2OC)c2ccccc12 | 14.9% |  |
| CCCSc1nc(NCc2ccco2)c2c3c(sc2n1)COC(C)(CC)C3 (centres undefined) |  | 23.1 µM (active) |
| CCC1=Nc2cc(C(=O)NCCCN3CCOCC3)ccc2Sc2ccc(Br)cc21 | 26.8% |  |
| O=S(=O)(NCCc1ccc(F)cc1)c1cccc2cccnc12 | -10.9% |  |
| Cc1cc(NC(=O)CSc2nc3cc(Cl)ccc3c(=O)n2Cc2ccco2)no1 |  | 18.4 µM (active) |
| COc1ccccc1-n1nnnc1S(=O)(=O)Cc1ccc(Cl)cc1 |  | 16.4 µM (active) |
| CCCC(NCC(=O)Nc1ccccc1C(=O)NC1CC1)c1ccccc1 (centres undefined) | 8.84% |  |
| CN1C(=O)[C@H]2[C@@H](/C=C/c3ccccc3)N3C(=O)CN(Cc4ccc(-c5ccccc5)cc4)C(=O)[C@@]3(C)[C@H]2C1=O | 9.52% |  |
| Cc1ccc(-c2noc(CC(c3ccccc3)c3ccccc3)n2)cc1 | 19.8% |  |
| COc1ccc2nc(Nc3nc(-c4cc5ccccc5oc4=O)cs3)sc2c1 |  | 5.8 µM (active) |
| O=C1C=C(NS(=O)(=O)c2ccccc2)C(=O)c2ccccc21 | 7.8% |  |
| CCCCNC1(C#N)CCN(Cc2ccccc2)CC1 | -3.09% |  |
| CC(=O)Nc1ccc(NC(=O)COC(=O)c2ccccc2C(=O)c2ccccc2)cc1 | 20.4% |  |
| O=C(c1ccc(Cl)nc1)N1CCN(S(=O)(=O)c2ccc3c(c2)OCCO3)CC1 | -10.9% |  |
| COc1cc2ccccc2cc1C(=O)N(CCN(C)C)c1nc2c(F)cccc2s1 | 9.27% |  |
| O=C(CN1C(=O)NC(Cc2c[nH]c3ccccc23)C1=O)Nc1ccccc1C(F)(F)F (centres undefined) | 3.41% |  |
| O=C1c2ccccc2C2=Nc3ccccc3SC(c3ccccc3F)C12 (centres undefined) |  | 6.51 µM (active) |
| O=C(CSc1ccccc1)Nc1cccc(S(=O)(=O)N2CCCCC2)c1 | 23% |  |
| COc1ccc(NC(=O)CN(C)CC(=O)Nc2cccc(C(F)(F)F)c2)cc1 | 0.322% |  |
| O=C(Cn1nnc(-c2ccccc2)n1)NC(=O)NC1CCCC1 | 1.62% |  |
| COCCOC(=O)c1[nH]c2c(c1C)C(=O)CC(c1ccc(OC)cc1)C2 (centres undefined) | 0.888% |  |
| CCC(=O)Nc1ccc(C(=O)Nc2ccc3c(c2)C(=O)N(CC2CCCO2)C3=O)cc1 (centres undefined) | 3.25% |  |
| O=C(COC(=O)c1ccccn1)NNC(=O)c1ccc(Br)cc1 | 16.2% |  |
| Cc1ccc2cc(/C=N/Nc3ccc(C(=O)O)cc3)c(Cl)nc2c1 |  | 6.51 µM (active) |

| SMILES | activity, positive = re-replication | Potency |
| --- | --- | --- |
| O=C(NN=Cc1ccccc1)c1ccccc1 | 2.48% |  |
| Cc1cccn2c(=O)c3cc(C(=O)NC4CCCCC4)sc3nc12 | 1.95% |  |
| O=C(/C=C/c1ccccc1)c1ccccc1O |  | 20.6 µM (active) |
| CC(C)c1cc(N=O)cc(C(C)C)c1O | 7.92% |  |
| CC(=O)c1ccc(Oc2cc(C)nc(-n3nc(C)cc3C)n2)cc1 |  | 4.11 µM (active) |
| COc1ccc(S(=O)(=O)Nc2ccc3cn[nH]c3c2)cc1[N+](=O)[O-] | -2.12% |  |
| COc1cc(OC)cc(C(=O)NCC(=O)OCC(=O)NC(C)CCc2ccccc2)c1 (centres undefined) | -3.97% |  |
| CCOc1ccccc1-c1cc(C(=O)N2CCOCC2)c2ccccc2n1 | -1.36% |  |
| Cc1ccc(NC(=O)C2CC(=O)N(c3ccc4c(c3)OCCO4)C2)cc1S(=O)(=O)N1CCCCCC1 (centres undefined) | 19.6% |  |
| CCc1nc2sc(C(=O)O)c(N)c2c2c1CCCC2 | 12% |  |
| Cc1ccc(S(=O)(=O)Nc2ccc(F)c(S(=O)(=O)N3CCOCC3)c2)cc1 | -46% |  |
| Cc1cccc(OCC(=O)NC(=S)Nc2ccccc2N2CCOCC2)c1 | 5.85% |  |
| O=C1CC(c2ccccc2)C(c2ccccc2)=NN1 (centres undefined) | -1.02% |  |
| COc1ccc(-c2nc(CS(=O)CC(=O)NCc3ccccn3)c(C)o2)cc1 (centres undefined) | -0.718% |  |
| CCCCCCCCNS(=O)(=O)CCNC1CCCCC1 | -22.3% |  |
| CC(C)(C)c1ccc(C(=O)NCCn2c(N)c(C#N)c3nc4ccccc4nc32)cc1 |  | 7.31 µM (active) |
| CN(C)/C=C/C(=O)c1ccccc1F | 4.67% |  |
| Cc1ccc(C(=O)NCCNC(=O)c2cnccn2)cc1 | -3.55% |  |
| CC(C(=O)NC1CCCC1)N1CCN(S(=O)(=O)c2ccccc2Cl)CC1 (centres undefined) | 5.71% |  |
| COC(=O)CCCCCN1C(=O)NC(c2ccc(-c3ccccc3)cc2)C(C(=O)OCc2ccccc2)=C1C (centres undefined) |  | 3.26 µM (active) |
| COC(=O)c1cc(-c2cccs2)nc2ccccc12 | -1.79% |  |
| c1ccc(CSc2ncnc3c2sc2nc(N4CCOCC4)c4c(c23)CCCC4)cc1 | 7.01% |  |
| C(=N/Nc1cc(N2CCOCC2)nc(N2CCOCC2)n1)/c1ccccc1 |  | 23.1 µM (active) |
| CS(=O)(=O)Nc1ccc(C2=NN(S(C)(=O)=O)C(c3cccs3)C2)cc1 (centres undefined) | 1.04% |  |
| COc1ccc(Cc2nc3ccc(C(=O)NCC4CCOCC4)cc3o2)cc1OC | -2.78% |  |

| SMILES | activity, positive = re-replication | Potency |
| --- | --- | --- |
| Cc1ccc(S(=O)(=O)N2CCCCC2)cc1NC(=O)CCNC(=O)c1ccccc1 | 0.791% |  |
| OC(COc1ccccc1)CN1CCN(c2cccc(Cl)c2)CC1 (centres undefined) | 6.13% |  |
| Cc1ccc(S(=O)(=O)N2CCN(c3ccccc3)CC2)cc1C | 1.22% |  |
| COc1ccccc1N1CC(C(=O)NCCN2C(=O)S/C(=C\c3cccnc3)C2=O)CC1=O (centres undefined) | -5.48% |  |
| O=C(NC1CCCCC1)c1ccc2c(=O)n(CC3CCCO3)c(=O)[nH]c2c1 (centres undefined) | -3.05% |  |
| Cc1nc(N2CCOCC2)nc2c1CCCC2 | 6.16% |  |
| O=C(Nc1ccc2ccccc2c1)Nc1ccc2snnc2c1 |  | 5.8 µM (active) |
| CCCCNc1c(-c2cccc(Sc3ccc(OC)cc3)c2)nc2ccccn12 |  | 18.4 µM (active) |
| COCCN(Cc1ccccc1)C(=O)Cc1ccc(S(=O)(=O)N2CCOCC2)s1 | -9.64% |  |
| CC1(C)CC(=O)C=C(c2ccc(Cl)c(C(F)(F)F)c2)C1 | 84.6% |  |
| Cc1ccc(NC(=O)CC(=O)Nc2ccc(C)cc2)cc1 | 2.57% |  |
| Cc1ccc(S(=O)(=O)N2CCN(C(=O)COC(=O)/C=C/c3cccc(Cl)c3)CC2)c(C)c1 | 2.86% |  |
| Cc1ccc(N2C(=O)S/C(=C/c3cn(C)c4ccccc34)C2=O)cc1 | 11.6% |  |
| O=c1[nH]nc(SCCS(=O)(=O)c2ccc(F)cc2)n1-c1ccccc1C(F)(F)F |  | 18.4 µM (active) |
| O=C(NCCN1CCOCC1)c1ccc2c(c1)N(Cc1ccc(Cl)cc1)CCS2 | -0.362% |  |
| CC(C)(C)OC(=O)N[C@H](C(=O)OC(C)(C)C)c1ccc(Br)cc1 | 2.13% |  |
| O=C1NN(c2ccccc2)C(=O)/C1=C/c1ccc(-c2cccc(C(=O)O)c2)o1 | 10.3% |  |
| Cc1cc(C(=O)OCC(=O)NCc2ccco2)c(C)n1-c1ccccc1 |  | 6.31 µM (active) |
| O=C(OCc1ccc(Br)cc1)c1cccc(-c2nnc(-c3ccccc3)o2)c1 | 4% |  |
| Cc1ccsc1C(=O)OCC(=O)NCCc1ccccc1 | 6.08% |  |
| O=C(NOCc1ccccc1)c1cccc([N+](=O)[O-])c1 | 1.13% |  |
| CC(C)C(NC(=O)c1c(F)cccc1F)C(=O)NNC(=O)c1ccccc1 (centres undefined) | 5.67% |  |
| Cn1c(CO)cnc1SCc1ccccc1 | 4.65% |  |
| COc1ccc(C2=Nn3c(nnc3-c3ccccc3OC)SC2)cc1OC1CCCC1 |  | 0.651 µM (active) |
